Compound activity: PubChem, NMMLSC
Sampled rows, rich in hits. Any-hit rate of the full collection: about 3.5%.
Bead autofluor: compound fluorescence in toxin protease inhibitor counterscreen; compound autofluorescence counterscreen, microsphere flow cytometry; stronger effect = higher value; fluorescence intensity (no concentration beside the values); 360,000 tested, 3.1% active; AID 624483; in the data active = fluorescence intensity above about 16000; inconclusive = no clear call, values can overlap the other calls
Anthrax LF prot: anthrax lethal factor protease inhibition | P15917 | multiplex microsphere protease cleavage assay, LF | inhibition, % at 10 µM | 360,000 tested, 0.12% active; note: plate controls were buffer without enzyme for full effect and enzyme alone for no effect
Target sequence (P15917 whole entry, looked up): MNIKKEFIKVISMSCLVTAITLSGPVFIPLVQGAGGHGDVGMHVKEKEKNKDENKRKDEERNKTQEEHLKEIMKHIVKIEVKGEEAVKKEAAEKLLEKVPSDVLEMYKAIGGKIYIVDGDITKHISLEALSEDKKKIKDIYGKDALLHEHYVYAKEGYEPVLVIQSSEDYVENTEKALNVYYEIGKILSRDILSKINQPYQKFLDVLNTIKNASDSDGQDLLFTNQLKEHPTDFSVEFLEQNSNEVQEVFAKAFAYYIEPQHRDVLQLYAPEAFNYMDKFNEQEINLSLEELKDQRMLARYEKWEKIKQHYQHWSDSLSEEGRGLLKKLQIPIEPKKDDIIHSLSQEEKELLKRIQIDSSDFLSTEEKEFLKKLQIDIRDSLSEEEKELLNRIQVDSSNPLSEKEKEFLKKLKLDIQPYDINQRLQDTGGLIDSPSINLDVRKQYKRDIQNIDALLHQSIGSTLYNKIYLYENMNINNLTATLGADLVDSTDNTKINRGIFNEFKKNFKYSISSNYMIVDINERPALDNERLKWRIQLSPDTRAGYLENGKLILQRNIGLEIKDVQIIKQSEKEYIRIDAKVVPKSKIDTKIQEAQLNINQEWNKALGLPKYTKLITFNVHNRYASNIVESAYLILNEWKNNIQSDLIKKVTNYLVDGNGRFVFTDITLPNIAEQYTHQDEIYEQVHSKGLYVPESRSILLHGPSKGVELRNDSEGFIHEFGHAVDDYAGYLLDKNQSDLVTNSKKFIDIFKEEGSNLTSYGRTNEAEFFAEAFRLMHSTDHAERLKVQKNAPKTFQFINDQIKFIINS
BoNT-A LC inh2: BoNT A light chain protease inhibition. multiplex microsphere protease substrate cleavage, flow cytometry. inhibition, % at 10 µM. 360,000 tested, 0.17% active. AID 588499; note: plate controls were buffer without enzyme for full effect and enzyme alone for no effect
BoNT-F LC inh: inhibitors of Botulinum neurotoxin F light chain protease | Multiplex microsphere protease cleavage assay, flow cytometry | inhibition, % at 10 µM | 360,000 tested, 0.22% active; in the data active = inhibition above about 35%, passing the limit was not always enough; inconclusive = no clear call, values can overlap the other calls; note: plate controls were buffer without enzyme for full effect and enzyme alone for no effect
The depositor's hits bear a star; ? = inconclusive; ! = not confirmed by another sample. Cut-off read from the data, not from the text of the source, unless noted: active = inhibition above about 30%; inconclusive = no clear call, values can overlap the other calls; inactive = below that.

SMILES | Bead autofluor | Anthrax LF prot | BoNT-A LC inh2 | BoNT-F LC inh
CCOC(=O)C1=C(C)NC(C)=C(C(=O)OCC)C1 | 18757*! | -4 | ? | ?
CCn1c(=O)cc(SCC(=O)Nc2ccc3c(c2)OCCO3)c2ccccc21 | 20714* | -4 | 7 | 10
CCc1c(C)nc2ncnn2c1N1CCCC(C(=O)Nc2ccc(NC(C)=O)cc2)C1 (centres undefined) | 2476 | 0 | 0 | 2
CCC(=O)c1cc2c(cc1NC(=O)c1ccc(C)cc1)OCCO2 | 20255* | 0 | ? | 5
O=C(CC[C@H]1O[C@@H](n2ccc(=O)[nH]c2=O)[C@H](O)[C@@H]1O)N[C@@H](Cc1ccccc1)C(=O)NCC1CCCO1 (some centres undefined) | 5915 | 1 | 1 | 0
CCOc1cc(/C=N/NC(=O)Cn2nc([N+](=O)[O-])cc2C)cc(Br)c1OCc1ccccc1C | 16860* | 0 | -1 | -2
O=C(CSc1nc2[nH]ncc2c(=O)[nH]1)Nc1cc(C(F)(F)F)ccc1Cl | 3450 | -6 | 0 | -2
CCc1c(O)nc(SCC(N)=O)n(-c2ccccc2F)c1=O | 8018 | -6 | 0 | 1
CCOC(=O)C(Cc1c[nH]c2cc([N+](=O)[O-])ccc12)(NC(C)=O)C(=O)OCC | 3738 | 4 | 1 | -1
Cc1cccc(NS(=O)(=O)c2ccc(C3CCCCC3)cc2)n1 | 22937* | 0 | -2 | -3
O=C(c1ccc2c(c1)C(=O)N(Cc1ccco1)C2=O)N1CCOCC1 | 23883* | -1 | -5 | -5
O=C(NCc1ccccn1)c1ccccc1OCc1ccccc1Cl | 3622 | -1 | 0 | -6
COC(=O)CN1C(=O)C(C)(C)Oc2ccc(C(=O)NC3CC3)cc21 | 22838* | 0 | ? | -3
C(=C\c1ccccc1)/CN1CCN(c2ncnc3c2oc2ccccc23)CC1 | 17552* | -5 | ? | -2
CC(C)(O)C#Cc1ccc(CNC[C@H]2O[C@@H](n3cnc4c(N)ncnc43)[C@H](O)[C@@H]2O)s1 | 4088 | 0 | 0 | -6
O=C(O)c1cc(N/N=C/c2ccc3c(c2)OCO3)ccc1Cl | 4708 | 0 | 1 | -3
CC(C)NC(=O)C1(C)CCN1C(=O)c1cccn1C (centres undefined) | 3653 | -3 | 0 | -5
CCNc1ccc(Br)cc(C(=O)/C=C/c2ccc(Cl)cc2Cl)c1=O | 17500* | 43* | ? | 28
CC(=O)c1ccc(Cc2ccc(C(C)=O)s2)s1 | 2887 | -3 | 0 | -4
O=C(c1ccc(S(=O)(=O)NCc2ccco2)cc1)N1CCCC1 | 3446 | 0 | 1 | 6
O=C1CC(N2CCN(c3cccc(C(F)(F)F)c3)CC2)C(=O)N1c1ccc(F)cc1 (centres undefined) | 22486* | -5 | 0 | -2
CC(C)C(O)P(=O)(OCc1ccccc1)c1ccc(N(C)C)cc1 (centres undefined) | 20468* | -4 | -2 | -3
COc1ccc2c(c1)c(=O)oc1cc(OCC(=O)N3CCC(C)CC3)ccc12 | 20779* | 2 | 5 | 11
COC(=O)C(c1cc(OC)c(O)c(OC)c1)(N1CCNC(C)C1)C(F)(F)F (centres undefined) | 18737* | -5 | 3 | 4
O=C(NCc1cccs1)c1ccc2nc([C@@H]3O[C@H](CO)[C@H](O)[C@H](O)[C@H]3O)[nH]c2c1 | 4031 | -2 | -1 | -10
SMILES | Bead autofluor | Anthrax LF prot | BoNT-A LC inh2 | BoNT-F LC inh
CCOC(=O)N1CCN(S(=O)(=O)c2ccc(C)c(C)c2)CC1 | 23015* | 1 | ? | 3
CCOc1ccc(NS(=O)(=O)c2ccc(C(=O)NCC(c3ccc(OC)cc3)N3CCCC3)cc2)cc1 (centres undefined) | 15001 | -8 | -12 | -4
Cc1cc(NC(NC(=O)c2ccco2)(C(F)(F)F)C(F)(F)F)no1 | 17442* | 0 | -2 | -4
O=C(Cn1nc(-c2ccccc2)ccc1=O)NCC1CCCO1 (centres undefined) | 23626* | -3 | -4 | -5
CCN(CC)CCn1c2c(c(SCC(=O)Nc3ccc(F)c(F)c3)nc1=O)CCC2 | ? | 2 | 3 | 8
COc1ccc(C(=O)c2cnc(C(C)C)n2C)cc1 | 7218 | -4 | 0 | -15
Cc1nnc2n1N=CC=C(c1ccccc1)S2 | 8594 | 5 | 1 | 7
CCCCOCCCNC(=O)C[C@@H]1C[C@@]2(C(=O)OCC)CCC=C2N(Cc2ccc(Cl)cc2Cl)C1=O | 5682 | 2 | 0 | 4
CCOC(=O)c1[nH]c(C)c(C(=O)N2CCN(c3ccc(OC)cc3)CC2)c1C | 2178 | -2 | 0 | -1
CCCCCCCCN1C(=O)[C@H](CC(=O)N2CCCCC2)C[C@@]2(C(=O)OC)CCCCC=C12 | 4259 | -8 | 0 | -9
CCOc1cc(NS(=O)(=O)c2ccc(OC)cc2)c(OCC)cc1NC(=O)c1ccco1 | 22748* | -2 | 0 | -2
Clc1cccc(Cl)c1CSc1cc2c(nn1)-c1ccccc1CC2 | 22710* | 1 | 2 | 4
COC(=O)Nc1ccc(S(=O)(=O)NCCO)cc1 | 18225* | -2 | -4 | -7
CCOC1=C2[C@@H](CN(S(=O)(=O)c3ccc(C)cc3)[C@H]2c2ccccc2F)[C@H]2C(=O)N(C3CCCCC3)C(=O)[C@H]2C1 | 6092 | -4 | 0 | -6
Cc1ccccc1CNC(=O)C1CCC(=O)N(C2CCCCCC2)C1 (centres undefined) | 5513 | -2 | 0 | 1
CC1CN(S(=O)(=O)c2cccc(C(=O)Nc3ccc(N4CCCCC4)cc3)c2)CC(C)O1 (centres undefined) | 3605 | 0 | 0 | 1
COc1nc(-c2ccccc2)cc(-c2ccc(OC)c(OC)c2)n1 | 19447* | -1 | 0 | -2
C=CCOc1c(CNc2ccc(C(=O)O)cc2)cccc1OC | 2150 | -2 | 0 | -3
CCOC(=O)C1=C(C)NC(=O)C(C#N)C1c1ccco1 (centres undefined) | 18722* | -1 | ? | -17
O=C(O)CCCN1C(=O)/C(=C\c2ccco2)SC1=S | 4431 | 6 | -1 | -2
Cc1cc(NC(=O)c2cccnc2)ccc1NC(=O)c1ccco1 | 22536* | -2 | 0 | 0
COc1ccc(CNc2nc3nc(C)c(Cl)c(=O)n3[nH]2)cc1 | 4249 | -2 | 0 | -4
CCCCCCOC(=O)C(C#N)c1nc2ccccc2nc1N1CCOCC1 (centres undefined) | 19713* | -5 | 2 | 1
N#C/C(=C\c1ccccc1)C(=O)NCc1ccc(F)cc1 | 5815 | -1 | 0 | 1
CC1(C)C(C=C(Cl)Cl)C1C(=O)N1CCN(c2ccccc2)CC1 (centres undefined) | 22705* | -5 | 1 | -1
SMILES | Bead autofluor | Anthrax LF prot | BoNT-A LC inh2 | BoNT-F LC inh
CC12CC3CC1C(C(=O)O2)C3C(=O)O (centres undefined) | 2995 | -1 | 0 | -5
O=C1CCC(C(=O)OCC(=O)c2c[nH]c3ccccc23)=NN1 | 2538 | 2 | 0 | -4
O=C(NCc1cccnc1)Nc1ccccc1 | 2270 | -1 | 0 | -4
O=C(CSc1nnc2scc(-c3ccc(Cl)cc3)n12)NCc1ccc2c(c1)OCO2 | 24173* | -1 | -2 | 1
Cc1cccc(NC(=O)c2cc(S(=O)(=O)NCc3ccco3)ccc2F)c1C | 23011* | 1 | 2 | 1
CCOc1cccc(NC(=O)C(Cc2cccs2)c2nn[nH]n2)c1 (centres undefined) | 20016* | 2 | 6 | 8
